TDP1 block = qHTS Assay for Inhibitors of Tyrosyl-DNA Phosphodiesterase (TDP1) | Tyrosyl-DNA phosphodiesterase 1 (Homo sapiens), Q9NUW8 | Potency, µM (highest dose often 130 µM), for the others: at the highest dose activity change, negative = inhibition, hits mostly inhibitors | recombinant TDP1, AlphaScreen DNA substrate cleavage | 350,000 compounds, 0.28% hits; also: potency is read from the fitted curve at half-maximal effect; % is scaled to controls: 0 for no effect and ±100 for the full control effect; nearly all actives have a fitted effect of over 40% in size
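Tdp1 1 nM final; 15 min RT w/ cpd; substrate 15 nM, 5 min; beads 10 ug/ml, 10 min; AlphaScreen read. Neg ctrl: no enzyme.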
APE1 inh = qHTS Assay for Inhibitors of the Human Apurinic/apyrimidinic Endonuclease 1 (APE1) | DNA repair nuclease/redox regulator APEX1 (Homo sapiens), P27695 | recombinant APE1, TAMRA/BHQ-2 abasic DNA cleavage fluorescence | Potency, µM (doses to about 65.8 µM), for inactives: at the highest dose activity change, negative = inhibition, hits mostly inhibitors | 350,000 compounds, 0.35% hits | AID 2517, 2012;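 also: potency is read from the fitted curve at half-maximal effect; plate controls were vehicle for no effect and reference inhibitor for full effect; nearly all actives have a fitted effect of over 55% in size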
Target sequence (P27695 whole entry, looked up): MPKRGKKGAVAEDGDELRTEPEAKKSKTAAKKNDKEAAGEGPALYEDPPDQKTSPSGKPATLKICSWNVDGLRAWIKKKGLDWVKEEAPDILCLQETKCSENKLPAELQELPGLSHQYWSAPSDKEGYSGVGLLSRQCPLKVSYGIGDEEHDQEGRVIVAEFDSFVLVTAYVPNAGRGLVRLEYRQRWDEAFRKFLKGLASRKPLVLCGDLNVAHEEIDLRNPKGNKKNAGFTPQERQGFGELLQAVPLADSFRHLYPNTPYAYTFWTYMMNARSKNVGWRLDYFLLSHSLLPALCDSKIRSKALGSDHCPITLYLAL
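Kinetic fluorescence read (525 ex/598 em nm, three reads 60 s apart) of AP-site incision; signal = third minus first read. Enzyme 0.75 nM, dual-labelled THF duplex 50 nM, compound preincubation 15 min RT.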
BLM inh = qHTS Assay for Inhibitors of Bloom's syndrome helicase (BLM); RecQ-like DNA helicase BLM (Homo sapiens), P54132; recombinant BLM DNA unwinding, fluorescence dequenching; Potency, µM (doses to about 56.1 µM), without a hit: top-dose activity change, negative = inhibition, hits mostly inhibitors; 350,000 compounds, 0.2% hits;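 also: potency is read from the fitted curve at half-maximal effect; plate controls were vehicle for no effect and no enzyme for full effect; nearly all actives have a fitted effect of over 35% in size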
GCN5L2 inh-1 = qHTS Assay for Inhibitors of GCN5L2; 390,000 compounds, 0.21% hits; Potency, µM (highest dose often 58.9 µM), for the others: at the top dose activity change, negative = inhibition, most hits filed as inhibitors; AID 504327, 2011; GCN5L2 HAT assay, ThioGlo1 CoA-SH fluorescence; also: potency is read from the fitted curve at half-maximal effect; % is scaled to controls: 0 for no effect and ±100 for the full control effect
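Enzyme at 20nM final was mixed with library compounds for 15 min at room temperature. Peptide H3(1-25) at 75uM, acetyl-CoA at 70uM and ThioGlo1 at 50uM were then added. Plates were read immediately and after 20 min (Ex340nm/Em540nm).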
RECQ1 helicase = qHTS Assay for Inhibitors of RecQ-Like Dna Helicase 1 (RECQ1); RECQ1 DNA unwinding, red fluorescence kinetic read; Potency, µM (titrated, usually from 57.3 µM), for inactives: at the top dose activity, negative = inhibition, usual class: inhibitors; 240,000 compounds, 0.54% hits; AID 2549, 2010;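 also: potency is read from the fitted curve at half-maximal effect; plate controls were vehicle for no effect and no enzyme for full effect; nearly all actives have a fitted effect of over 30% in size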
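50 nM RECQ1T1 preincubated 15 min with compound in Tris pH 8.0 buffer with MgCl2, DTT, Tween-20 and 2.5 ug/ml poly(dI-dC); started with 200 nM TAMRA/BHQ-2 forked duplex and 2 mM ATP. Unwinding read as fluorescence (525/598 nm), two reads 2 h apart.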
GCN5L2 inh-2 = qHTS Assay for Inhibitors of GCN5L2: Hit confirmation; 140 compounds, 70% hits; shares compounds with GCN5L2 inh-1; GCN5L2 HAT, ThioGlo1 CoA fluorescence, 20 min; Potency, µM, usual class: inhibitors
Numbers without * were called inactive; i = inactive; u = inconclusive; x = no result given; [ ] = another dose, or the depositor's remark. An excerpt weighted towards active compounds, which were near 0.87% of everything screened. Calls follow the shape of the dose curve; as a rule, active = well fitted curve in the direction sought with a large enough effect; inconclusive = small, poorly fitted or top-dose-only effect, or another doubt; inactive = no such curve, though single readings can be large; an effect the other way counts as inactive or inconclusive.

SMILES	TDP1 block	APE1 inh	BLM inh	GCN5L2 inh-1	RECQ1 helicase	GCN5L2 inh-2
Cc1ccc(-c2cnc(-c3ccncc3)o2)cc1	10%	11%	-1%	u	-15%	18*
COCCNc1ncnc2ccc(-c3ccoc3)cc12	x	u	-11%	u	-1%	x
CC1=NN(c2cccc(C(=O)O)c2)C(=O)/C1=C\C=C\c1ccco1	-3%[56.1 µM]	2%	18%	u	0%	u
O=c1cc(CO)oc(CN2CCCC2)c1O	-6%	10%	-1%	-2%	-12%	x
COc1ccccc1CNc1ccnc(-c2ccc3c(c2)OCO3)n1	x	-6%	-8%	-24%	-6%	x
CCCCCC(CC)COC(=O)CC(C(=O)OCC(CC)CCCC)S(=O)(=O)O (configuration not stated)	x	x	-29%	x	x	x
O=C(CCS(=O)(=O)c1ccc(Br)cc1)NCc1ccco1	x	-31%	-10%	-6%	x	x
CCOC(=O)c1cc(-c2ccccc2)n(CCCC(=O)Nc2cccc(Cl)c2C)c1C	2%	x	-2%	-2%	x	x
O=C(O)C1=CC[C@@H](c2ccc(Cl)cc2)N(S(=O)(=O)c2ccc(Cl)cc2)[C@H]1c1ccc(Br)cc1	-14%	-11%	x	25µM*	x	18*
COc1cccc(C2c3c(ncn(-c4ccc(NC(C)=O)cc4)c3=N)Oc3ccc4ccccc4c32)c1 (configuration not stated)	3%	x	x	x	x	x
CSc1ccc(/C=N/Nc2cccc(C(=O)O)c2)cc1	1.1µM*	2.2µM*	147%	u	32µM*	u
COc1ccc(-c2[nH]n(-c3ccc([N+](=O)[O-])cc3)c(=O)c2C=NCc2ccc(F)cc2)cc1	8%	30%	1%	-9%	-10%	x
CCOc1cc(/C=C2\C(=O)N(c3nc(-c4ccc(Br)cc4)cs3)N=C2c2ccccc2)ccc1O	11%	3%	u	u	-23%	5.1*
CCc1ccc(S(=O)(=O)/N=C2/C=C(Sc3ncn[nH]3)C(=O)c3ccccc32)cc1	9%	u	22µM*	32µM*	u	4.6*
NC[C@@H]1O[C@@H](O[C@H]2[C@H](O)[C@@H](O[C@@H]3O[C@@H](CO)[C@H](O)[C@@H](N)[C@@H]3O)[C@H](N)C[C@@H]2N)[C@@H](O)[C@H](O)[C@H]1O	1%	15%	-8%	22%	-1%	x
Cc1ccc2c(C)cc[n+](CCCS(=O)(=O)[O-])c2c1	2%	2%	-3%	-3%	0%	x
COc1cccc(NC(=O)CSc2nnc(-c3ccco3)c(-c3ccco3)n2)c1	x	7%	-25%	u	x	x
O=C(CSCc1ccc(Cl)cc1)N/N=C/c1ccc(OCC(=O)Nc2ccccc2)cc1	-3%	13%	-11%	-1%	i	x
CC(C)CCN1C(=O)c2ccc(C(=O)Nc3ccc(Br)cc3C(=O)O)cc2C1=O	3%	-24%	-29%	35µM*	x	20*
O=C(Nc1ccc(O)c(-c2nc3ccccc3o2)c1)C1(c2ccc(Cl)cc2)CCCC1	3%	4%	-8%	u	0%	14*
O=C(Nc1cccc(C(F)(F)F)c1)c1ccc2nc(-c3ccco3)c(-c3ccco3)nc2c1	-5%	14%	u	u	i	18*
CC(C)(C)OC(=O)NCc1nnc(-c2nc3ccccc3[nH]2)o1	-5%	x	x	x	x	x
Cc1ccc(NS(=O)(=O)c2ccc(Cl)cc2)cc1C	-5%	x	x	x	x	x
Cc1cccc(C)c1-n1cccc1/C=C1\SC(=S)N(c2cccc(C(=O)O)c2)C1=O	-3%	-13%	-2%	32µM*	-2%	20*
Nc1nc(SCc2ccc([N+](=O)[O-])cc2)c2ncn([C@@H]3O[C@H](CO)[C@H](O)[C@H]3O)c2n1	7%	1%	x	x	42%	x
SMILES	TDP1 block	APE1 inh	BLM inh	GCN5L2 inh-1	RECQ1 helicase	GCN5L2 inh-2
O=C(O)c1cc(-c2ccc(-c3ccc(F)cc3)o2)nc2ccccc12	-3%	9%	-7%	u	x	20*
CNc1oc(-c2cccc(Br)c2)nc1C#N	x	25%	x	x	x	x
CC(C)(C)c1cc(-c2csc(Nc3ccccc3)[n+]2Cc2ccc(C(=O)O)cc2)cc(C(C)(C)C)c1O	6%	3%	-12%	22µM*	-17%	18*
Cc1ccc(CNC(=O)C2CCCCN2S(=O)(=O)c2ccc(F)cc2)cc1 (configuration not stated)	-3%	x	-2%	-2%	x	x
COc1cccc(-c2ccc3ncnc(NCc4cnc(C)cn4)c3c2)c1	x	15%	4%	-5%	4%	x
O=C(CN1C(=O)N/C(=C\c2cccn2-c2cccc(C(=O)O)c2)C1=O)Nc1ccccc1F	-7%	x	x	x	x	x
CCCCOC(=O)CSC1=C(C#N)C(c2ccccc2OCC)C(C#N)C(=O)N1 (configuration not stated)	6%	-6%	-2%	-24%	-21%	x
COc1cc(OC)c2c(-c3ccccc3)cc(=O)oc2c1C(CC(=O)N1CCCC1)c1ccc(N(C)C)cc1 (configuration not stated)	26%	8%	-10%	x	-13%	x
Cc1ccc(C2=NOC(=O)/C2=C\C=C\c2ccccc2)cc1	6%	-8%	-21%	25µM*	3%	u
COc1ccc(C(=O)NCC(c2ccc(N(C)C)cc2)N2CCc3ccccc32)cc1 (configuration not stated)	11%	x	-5%	-3%	x	x
O=C(NCc1n[nH]c(=S)n1-c1cccc(C(F)(F)F)c1)c1ccc(S(=O)(=O)N2CCCCC2)cc1	1%	12%	-1%	2%	x	x
Cc1ccc(S(=O)(=O)N2[C@@H](c3ccccc3F)C(C(=O)O)=CC[C@H]2c2ccc(Cl)c(Cl)c2)cc1	-3%	26%	x	28µM*	x	u
CCN(CC)c1ccc2cc(NC(=O)CCC(=O)O)c(=O)oc2c1	5%	2%	2%	20µM*	-2%	32*
Cn1cc(/C=C2\SC(=S)N(NC(=O)c3cccc(Cl)c3)C2=O)c2ccccc21	x	0%	-5%	u	11%	x
c1ccc2sc(SN3CCOCC3)nc2c1	7%	1%	-1%	u	i	14*
Cc1ccc(N2C(=O)C3C4C=CC(CC4)C3C2=O)cc1[N+](=O)[O-] (configuration not stated)	x	20%	-4%	u	x	16*
O=C(O)CCc1nn2cc(-c3ccccc3)nc2[nH]c1=O	2%	-6%	2%	u	i	32*
CCN(CC)Cc1c(O)ccc2c(=O)c(Oc3ccccc3OC)coc12	2%	0%	1%	u	-1%	u
